Results filed as inconclusive are left out. Active and inactive are the calls of the source. Calls come from the whole dose curve; as a rule, active = well fitted cell-killing curve with a large enough effect; inconclusive = small, poorly fitted or top-dose-only effect, or effect the other way; inactive = no such curve, though single readings can be large or run the other way.
Potency is the fitted concentration of half-maximal effect.

The experiment in a line: Viability qHTS for spleen associated tyrosine kinase inhibitor (SYKi) drug resistant MV4-11 cells (AID 1963824). Note: nearly all actives have a fitted effect of over 35% in size. The conditions noted are these: SYKi-resistant MV4-11 viability, CellTiter-Glo, 72 h; series mostly up to 45 µM; viability, % of control: at the top concentration. The essentials:
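SYK inhibitor-resistant MV4-11 AML cells, 500 per well, added to predispensed compounds and incubated 72 hr at 37 C, 5% CO2. Viability measured by CellTiter-Glo luminescence after 10 min at room temperature.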
Consider `CC(=O)c1c(C)cc(O[C@@H]2O[C@H](CO)[C@@H](O)[C@H](O)[C@H]2O)cc1O`, for which the “viability, % of control” value is 91.8% (inactive).

For the compound `CC(=O)O[C@H]1CC(C)(C)CC2[C@]13CO[C@@]21CCC2[C@@]4(C)CC[C@H](O[C@@H]5OC[C@H](O[C@@H]6O[C@H](CO)[C@@H](O)[C@H](O)[C@H]6O[C@@H]6OC[C@@H](O[C@@H]7O[C@H](CO)[C@@H](O)[C@H](O)[C@H]7O)[C@H](O)[C@H]6O)[C@H](O)[C@H]5O[C@@H]5O[C@H](CO)[C@@H](O)[C@H](O)[C@H]5O)[C@@](C)(CO)C4CC[C@@]2(C)[C@]1(C)C[C@H]3O` (stereo partly specified), the Potency was 1.23 µM (active). On to `CC1(O)CC(O)C2(O)C=COC(O[C@@H]3O[C@H](CO)[C@@H](O)[C@H](O)[C@H]3O)C12` (stereo partly specified), for which the “viability, % of control” value was 106% (inactive). Turning to `COc1cc2c(cc1OC)CN(C(=O)/C=C/c1c(-c3ccccc3)n(C)c3ncccc13)CC2`, the Potency is 3.66 µM (active). The same measure, in the same setting: under `Cc1cc(CN)cc(C)c1NC(=O)c1ccc(-c2cc(Cl)ccc2Cl)o1` stands 9.2 µM (active); under `C=CC(=O)N1CCCC(n2nc(-c3ccc(Oc4ccccc4)cc3)c3c(N)ncnc32)C1` (stereo unspecified), 1.16 µM (active); under `COc1cc(-c2cc(-c3cccc(O)c3)cnc2N)cc(OC)c1OC`, 9.2 µM (active). The same measure, in the same setting: under `Cc1cncc2cccc(S(=O)(=O)N3CCCNC[C@@H]3C)c12` stands 9.2 µM (active).

With `O=C1Nc2ccc(O)cc2O[C@H]1O[C@@H]1O[C@H](CO)[C@@H](O)[C@H](O)[C@H]1O`, the “viability, % of control” value is 91.2% (inactive).

Consider `CCC1=C(C)C(=O)C(C)CC12C(=O)CCC2C(=O)O` (stereo unspecified), for which the “viability, % of control” value is 94.6% (inactive). Turning to `C=C1CCC2C(C)(C(=O)O)CCCC2(C)C1CC/C(=C\CO)CO` (stereo unspecified), the “viability, % of control” value is 77.9% (inactive).

Source of the values: PubChem BioAssay (NCATS).
